In PubChem BioAssay (EPA / NIEHS):
Records with an inconclusive call do not appear. Activity calls are given as the source filed them. The calls were made as follows: active = hit-call score of the fitted dose curve at least 0.9, where 1 is the maximum; inconclusive = response in the unintended direction; inactive = score below 0.9.

Assays:
[1] = biological target: human Neonicotinoid receptor (NNR), CHRNA2 (gene 1135) (UniProt Q15822); assay: NVS_LGIC_hNNR_NBungSens: NovaScreen (NVS) Ligand-Gated Ion Channel Assay for human Neonicotinoid receptor (NNR) (AID 2283313)
In short: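 Compounds first screened in duplicate at 25 uM, then actives re-tested in single-replicate dose series up to 50 uM. Binding measured as displacement of specific radioligand from neuroblastoma membrane receptors after 2 h, scintillation read on filters.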

[2] = biological target: rat Neurokinin-1 Receptor (NK1), Tacr1 (gene 24807) (UniProt P14600); assay: NVS_GPCR_rNK1: NovaScreen (NVS) G Protein-Coupled Receptor Assay for rat Neurokinin-1 Receptor (NK1) (AID 2283309)
In short: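 Competitive radioligand binding to NK1 in rat submaxillary membranes, 1 h incubation, filtration and scintillation read-out. Compounds first screened at 25 uM in duplicate, then concentration-response for actives; signal loss relative to DMSO.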

[3] = biological target: rat Serotonin, 5-Hydroxytryptamine Receptor (5HT), Non-Selective Binding, Htr1a (gene 24473) (UniProt P19327); assay: NVS_GPCR_r5HT_NonSelective: NovaScreen (NVS) G Protein-Coupled Receptor Assay for rat Serotonin, 5-Hydroxytryptamine Receptor (5HT), Non-Selective Binding (AID 2283295)
In short: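 Rat cortex membrane preparation incubated 1 h with radioligand and test chemical; bound radioactivity counted after filtration. Screening began in duplicate at 25 uM with concentration-series follow-up; fitting relative to DMSO.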

[4] = biological target: rat Neurotensin Receptor (NTS), Ntsr1 (gene 366274) (UniProt P20789); assay: NVS_GPCR_rNTS: NovaScreen (NVS) G Protein-Coupled Receptor Assay for rat Neurotensin Receptor (NTS) (AID 2283308)
In short: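 Single-point duplicates at 25 uM, then concentration series to 50 uM max for hits, measured radioligand displacement on rat forebrain membrane preparations. Bound label counted by filtration scintillation at 1 h; signal loss relative to DMSO fitted.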

[5] = biological target: rat Adrenergic Receptor, Alpha 2 (Adra2), Non-selective Binding, Adra2a (gene 25083) (UniProt P22909); assay: NVS_GPCR_rAdra2_NonSelective: NovaScreen (NVS) G Protein-Coupled Receptor Assay for rat Adrenergic Receptor, Alpha 2 (Adra2), Non-selective Binding (AID 2283299)
In short: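 Filter-based scintillation counting of radioligand binding to rat cortical membrane receptors, measured 1.25 hours post-dosing; loss of signal versus DMSO indicates displacement. Initial single-concentration duplicate at 25 uM, then concentration series.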

[6] = biological target: rat Histamine Receptor (H3), Hrh3 (gene 85268) (UniProt Q9QYN8); assay: NVS_GPCR_rH3: NovaScreen (NVS) G Protein-Coupled Receptor Assay for rat Histamine Receptor (H3) (AID 2283303)
In short: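 Filter-binding radioligand competition on rat forebrain membranes, 1 h incubation; compounds screened at 25 µM in duplicate and followed in concentration series to 50 µM, loss of bound signal vs DMSO.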

[7] = biological target: rat Somatostatin Receptor (SST), Sstr1 (gene 25033) (UniProt P28646); assay: NVS_GPCR_rSST: NovaScreen (NVS) G Protein-Coupled Receptor Assay for rat Somatostatin Receptor (SST) (AID 2283314)
In short: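 Single-concentration duplicate screen (25 uM), then concentration-response up to 50 uM for chemicals passing a threshold such as 30% inhibition. Membranes came from rat forebrain. Binding was measured 1 h post-dose by filter radiodetection and scintillation, relative to DMSO.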

[8] = biological target: rat Vasopressin 1 Receptor (V1), Avpr1a (gene 25107) (UniProt P30560); assay: NVS_GPCR_rV1: NovaScreen (NVS) G Protein-Coupled Receptor Assay for rat Vasopressin 1 Receptor (V1) (AID 2283316)
In short: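 Concentration-response up to 50 uM for chemicals passing a threshold such as 30% inhibition in an initial duplicate 25 uM screen. Displacement of radioligand from rat liver membranes measured after 1.5 h by filtration and scintillation.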

[9] = biological target: rat Corticotropin Releasing Factor Receptor (CRF), Crhr1 (gene 58959) (UniProt P35353); assay: NVS_GPCR_rCRF: NovaScreen (NVS) G Protein-Coupled Receptor Assay for rat Corticotropin Releasing Factor Receptor (CRF) (AID 2283300)
In short: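 Single-concentration (25 uM, duplicate) radioligand binding on rat cortical membrane preparations, counted by scintillation after 2 h. Activity scored as signal loss relative to DMSO negative control.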

[10] = biological target: rat Opioid Receptor, Non-selective Sodium (Na+) Binding, Oprm1 (gene 25601) (UniProt P33535); assay: NVS_GPCR_rOpiate_NonSelectiveNa: NovaScreen (NVS) G Protein-Coupled Receptor Assay for rat Opioid Receptor, Non-selective Sodium (Na+) Binding (AID 2283311)
In short: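 Filtration radioligand binding on rat forebrain membrane preparations, read 1.5 h after dosing. Single-concentration 25 µM primary screen in duplicate, followed by singleton concentration series to 50 µM max for actives; DMSO baseline.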

[11] = biological target: guinea pig Serotonin, 5-Hydroxytryptamine Receptor 4 (5HT4), HTR4 (gene 100135548) (UniProt O70528); assay: NVS_GPCR_g5HT4: NovaScreen (NVS) G Protein-Coupled Receptor Assay for guinea pig Serotonin, 5-Hydroxytryptamine Receptor 4 (5HT4) (AID 2283294)
In short: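 Compounds first screened in duplicate at 25 uM, actives followed up in concentration series. Binding measured as displacement of specific radioligand from guinea pig striatal membranes, 1 h, filter-based scintillation read-out versus DMSO baseline.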

[12] = biological target: rat Neonicotinoid receptor (NNR), Chrna7 (gene 25302) (UniProt Q05941); assay: NVS_LGIC_rNNR_BungSens: NovaScreen (NVS) Ligand-Gated Ion Channel Assay for rat Neonicotinoid receptor (NNR) (AID 2283315)
In short: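 Rat cortical membrane preparation incubated 2.5 h with tritiated or iodinated radioligand and test chemical. Bound radioactivity was filtered and counted by scintillation, and displacement was analysed against DMSO.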

Adra2b (gene 24174) = Adra2b (gene 24174) (UniProt P19328); assay: NVS_GPCR_rmAdra2B: NovaScreen (NVS) G Protein-Coupled Receptor Assay for hybird cells Adrenergic, Alpha 2B Receptor (Adra2B) (AID 2283306)
In short: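 Compounds screened first at 25 uM in duplicate, with actives followed up in concentration-response; specific radioligand displacement from hybrid neuroglioma/blastoma cell membrane preparations measured by filter scintillation counting after 1 h, normalized to DMSO.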

[13] = biological target: rat Neurokinin-3 Receptor (NK3), Tacr3 (gene 24808) (UniProt P16177); assay: NVS_GPCR_rNK3: NovaScreen (NVS) G Protein-Coupled Receptor Assay for rat Neurokinin-3 Receptor (NK3) (AID 2283310)
In short: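 Filter-based radioligand displacement on rat cortex membrane preparations, read by scintillation 2 h post-dose. Chemicals first tested in duplicate at 25 uM; actives followed up in concentration series with a 50 uM maximum.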

[14] = biological target: rat Adrenergic, Alpha 1A Receptor (Adra1A), Adra1a (gene 29412) (UniProt P43140); assay: NVS_GPCR_rAdra1A: NovaScreen (NVS) G Protein-Coupled Receptor Assay for rat Adrenergic, Alpha 1A Receptor (Adra1A) (AID 2283296)
In short: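 Filter radiodetection after 1 h competitive binding on CEC-pretreated rat cortical membranes. Duplicate single-point screening at 25 uM; active chemicals retested across concentration series.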

[15] = biological target: rat Gamma-Aminobutyric Acid Type B Receptor (GABBR), Gabbr1 (gene 81657) (UniProt Q9Z0U4); assay: NVS_GPCR_rGABBR: NovaScreen (NVS) G Protein-Coupled Receptor Assay for rat Gamma-Aminobutyric Acid Type B Receptor (GABBR) (AID 2283301)
In short: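 Rat cortical membrane preparation, competitive radioligand binding for 1 h with filtration and scintillation readout. Actives from duplicate single-point 25 uM screening proceeded to concentration series with 50 uM top concentration.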

[16] = tested on: rat Adrenergic, Alpha 1B Receptor (Adra1B), gene 24173; assay: NVS_GPCR_rAdra1B: NovaScreen (NVS) G Protein-Coupled Receptor Assay for rat Adrenergic, Alpha 1B Receptor (Adra1B) (AID 2283297)
In short: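 Filter-binding radioligand competition on membranes from rat liver, read after 1 h by scintillation counting. Single-concentration duplicate screen at 25 uM, followed by concentration-response on actives, normalised to DMSO.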

Chain of human Neonicotinoid receptor (NNR), CHRNA2 (gene 1135) (Q15822 whole entry, looked up): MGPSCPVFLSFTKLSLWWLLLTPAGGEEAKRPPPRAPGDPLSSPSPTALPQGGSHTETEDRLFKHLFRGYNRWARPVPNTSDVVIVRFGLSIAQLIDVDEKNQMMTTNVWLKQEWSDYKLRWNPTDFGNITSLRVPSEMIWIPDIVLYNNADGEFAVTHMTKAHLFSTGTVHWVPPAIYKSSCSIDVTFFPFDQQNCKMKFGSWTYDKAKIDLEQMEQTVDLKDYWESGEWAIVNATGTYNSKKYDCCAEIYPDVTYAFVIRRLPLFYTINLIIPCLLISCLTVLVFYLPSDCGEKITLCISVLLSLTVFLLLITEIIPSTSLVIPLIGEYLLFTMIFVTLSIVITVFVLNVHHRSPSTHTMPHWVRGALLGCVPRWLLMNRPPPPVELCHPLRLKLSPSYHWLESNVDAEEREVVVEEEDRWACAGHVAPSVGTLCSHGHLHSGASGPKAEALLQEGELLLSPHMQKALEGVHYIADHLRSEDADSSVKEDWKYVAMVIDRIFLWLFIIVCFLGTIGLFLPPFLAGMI
Chain of rat Neurotensin Receptor (NTS), Ntsr1 (gene 366274) (P20789 whole entry, looked up): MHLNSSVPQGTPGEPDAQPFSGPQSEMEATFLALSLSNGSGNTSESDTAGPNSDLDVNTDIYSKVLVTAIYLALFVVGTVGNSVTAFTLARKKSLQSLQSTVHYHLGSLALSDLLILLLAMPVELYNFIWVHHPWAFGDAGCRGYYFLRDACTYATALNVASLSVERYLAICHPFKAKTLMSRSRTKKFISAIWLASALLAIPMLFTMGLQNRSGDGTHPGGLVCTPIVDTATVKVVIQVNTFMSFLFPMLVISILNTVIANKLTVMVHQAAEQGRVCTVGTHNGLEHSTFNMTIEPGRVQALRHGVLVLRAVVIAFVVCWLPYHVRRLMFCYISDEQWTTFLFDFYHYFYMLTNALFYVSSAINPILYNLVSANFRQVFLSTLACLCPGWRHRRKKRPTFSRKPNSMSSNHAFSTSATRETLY
Chain of rat Neurokinin-3 Receptor (NK3), Tacr3 (gene 24808) (P16177 whole entry, looked up): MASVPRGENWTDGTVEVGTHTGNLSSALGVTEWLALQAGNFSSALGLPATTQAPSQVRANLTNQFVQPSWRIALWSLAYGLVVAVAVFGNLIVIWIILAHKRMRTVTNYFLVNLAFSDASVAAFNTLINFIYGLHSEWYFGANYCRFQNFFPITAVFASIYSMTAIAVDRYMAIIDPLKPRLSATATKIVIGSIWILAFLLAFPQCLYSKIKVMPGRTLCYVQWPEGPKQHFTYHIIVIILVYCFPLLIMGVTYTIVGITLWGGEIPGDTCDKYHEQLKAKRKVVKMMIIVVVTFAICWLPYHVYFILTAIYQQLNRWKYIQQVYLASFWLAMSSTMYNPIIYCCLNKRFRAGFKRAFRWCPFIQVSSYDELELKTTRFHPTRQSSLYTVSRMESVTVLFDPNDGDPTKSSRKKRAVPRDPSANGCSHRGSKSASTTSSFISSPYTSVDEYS
Chain of rat Neurokinin-1 Receptor (NK1), Tacr1 (gene 24807) (P14600 whole entry, looked up): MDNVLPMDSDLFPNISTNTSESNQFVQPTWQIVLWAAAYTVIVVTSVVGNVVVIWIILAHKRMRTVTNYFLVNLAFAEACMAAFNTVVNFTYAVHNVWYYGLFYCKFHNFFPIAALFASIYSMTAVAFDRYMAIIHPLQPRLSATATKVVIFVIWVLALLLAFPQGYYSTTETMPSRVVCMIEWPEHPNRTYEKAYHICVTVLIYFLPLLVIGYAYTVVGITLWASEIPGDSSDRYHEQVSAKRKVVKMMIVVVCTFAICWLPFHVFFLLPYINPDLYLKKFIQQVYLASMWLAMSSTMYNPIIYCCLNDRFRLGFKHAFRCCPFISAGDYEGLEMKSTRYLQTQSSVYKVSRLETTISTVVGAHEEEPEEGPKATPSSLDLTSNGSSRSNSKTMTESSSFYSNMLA
Chain of rat Adrenergic Receptor, Alpha 2 (Adra2), Non-selective Binding, Adra2a (gene 25083) (P22909 whole entry, looked up): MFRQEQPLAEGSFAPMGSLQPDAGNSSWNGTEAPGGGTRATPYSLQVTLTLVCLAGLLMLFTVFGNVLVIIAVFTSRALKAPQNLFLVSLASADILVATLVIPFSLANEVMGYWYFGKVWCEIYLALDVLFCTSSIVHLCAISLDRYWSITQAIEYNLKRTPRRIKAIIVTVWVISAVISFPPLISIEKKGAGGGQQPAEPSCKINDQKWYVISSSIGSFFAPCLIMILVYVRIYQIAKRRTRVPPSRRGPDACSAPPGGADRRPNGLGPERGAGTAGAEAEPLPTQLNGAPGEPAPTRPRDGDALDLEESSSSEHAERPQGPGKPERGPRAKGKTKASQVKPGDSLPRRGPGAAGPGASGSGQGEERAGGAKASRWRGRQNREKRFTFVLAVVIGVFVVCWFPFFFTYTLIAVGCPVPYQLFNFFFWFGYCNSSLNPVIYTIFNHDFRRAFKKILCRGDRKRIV
Chain of guinea pig Serotonin, 5-Hydroxytryptamine Receptor 4 (5HT4), HTR4 (gene 100135548) (O70528 whole entry, looked up): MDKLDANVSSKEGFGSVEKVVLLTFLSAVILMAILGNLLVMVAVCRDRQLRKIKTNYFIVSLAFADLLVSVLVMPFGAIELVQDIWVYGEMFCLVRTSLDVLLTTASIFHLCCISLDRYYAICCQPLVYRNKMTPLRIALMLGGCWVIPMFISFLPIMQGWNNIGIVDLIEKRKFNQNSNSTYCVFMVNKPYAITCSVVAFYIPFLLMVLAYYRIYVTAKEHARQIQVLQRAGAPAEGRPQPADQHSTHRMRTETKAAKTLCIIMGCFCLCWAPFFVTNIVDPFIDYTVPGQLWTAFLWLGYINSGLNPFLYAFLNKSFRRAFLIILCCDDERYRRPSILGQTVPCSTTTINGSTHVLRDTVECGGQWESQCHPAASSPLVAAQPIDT
Chain of rat Opioid Receptor, Non-selective Sodium (Na+) Binding, Oprm1 (gene 25601) (P33535 whole entry, looked up): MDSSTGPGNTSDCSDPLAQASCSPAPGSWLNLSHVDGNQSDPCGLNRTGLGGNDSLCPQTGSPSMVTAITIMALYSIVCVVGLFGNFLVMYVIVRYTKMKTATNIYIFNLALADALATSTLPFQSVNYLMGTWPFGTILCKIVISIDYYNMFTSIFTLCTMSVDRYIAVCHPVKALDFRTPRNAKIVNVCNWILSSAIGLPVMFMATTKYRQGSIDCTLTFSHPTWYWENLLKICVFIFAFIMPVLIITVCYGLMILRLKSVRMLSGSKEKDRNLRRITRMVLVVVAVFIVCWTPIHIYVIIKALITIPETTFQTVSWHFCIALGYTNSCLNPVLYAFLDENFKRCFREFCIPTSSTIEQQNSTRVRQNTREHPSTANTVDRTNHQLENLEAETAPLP
Chain of rat Corticotropin Releasing Factor Receptor (CRF), Crhr1 (gene 58959) (P35353 whole entry, looked up): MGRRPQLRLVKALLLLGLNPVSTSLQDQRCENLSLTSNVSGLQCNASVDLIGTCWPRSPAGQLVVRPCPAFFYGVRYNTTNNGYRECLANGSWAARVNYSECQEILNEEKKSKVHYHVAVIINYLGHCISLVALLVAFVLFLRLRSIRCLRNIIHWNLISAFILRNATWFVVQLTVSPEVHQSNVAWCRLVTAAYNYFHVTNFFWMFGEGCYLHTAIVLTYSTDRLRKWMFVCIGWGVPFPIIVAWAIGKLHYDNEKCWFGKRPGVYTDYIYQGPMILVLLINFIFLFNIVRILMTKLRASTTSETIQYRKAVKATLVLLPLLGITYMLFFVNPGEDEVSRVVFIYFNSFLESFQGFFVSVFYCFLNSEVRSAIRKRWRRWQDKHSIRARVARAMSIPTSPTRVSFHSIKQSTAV
Chain of rat Serotonin, 5-Hydroxytryptamine Receptor (5HT), Non-Selective Binding, Htr1a (gene 24473) (P19327 whole entry, looked up): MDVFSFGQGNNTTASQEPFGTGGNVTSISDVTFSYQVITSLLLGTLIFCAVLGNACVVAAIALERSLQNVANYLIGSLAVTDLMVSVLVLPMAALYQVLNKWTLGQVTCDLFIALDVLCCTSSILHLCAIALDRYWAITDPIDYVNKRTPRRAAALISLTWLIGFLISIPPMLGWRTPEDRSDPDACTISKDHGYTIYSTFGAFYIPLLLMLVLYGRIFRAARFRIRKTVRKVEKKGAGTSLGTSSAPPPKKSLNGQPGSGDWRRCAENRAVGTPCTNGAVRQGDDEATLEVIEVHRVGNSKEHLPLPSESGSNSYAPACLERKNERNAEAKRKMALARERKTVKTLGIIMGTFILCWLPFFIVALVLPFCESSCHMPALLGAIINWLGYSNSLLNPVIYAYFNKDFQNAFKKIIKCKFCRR
Chain of rat Adrenergic, Alpha 1A Receptor (Adra1A), Adra1a (gene 29412) (P43140 whole entry, looked up): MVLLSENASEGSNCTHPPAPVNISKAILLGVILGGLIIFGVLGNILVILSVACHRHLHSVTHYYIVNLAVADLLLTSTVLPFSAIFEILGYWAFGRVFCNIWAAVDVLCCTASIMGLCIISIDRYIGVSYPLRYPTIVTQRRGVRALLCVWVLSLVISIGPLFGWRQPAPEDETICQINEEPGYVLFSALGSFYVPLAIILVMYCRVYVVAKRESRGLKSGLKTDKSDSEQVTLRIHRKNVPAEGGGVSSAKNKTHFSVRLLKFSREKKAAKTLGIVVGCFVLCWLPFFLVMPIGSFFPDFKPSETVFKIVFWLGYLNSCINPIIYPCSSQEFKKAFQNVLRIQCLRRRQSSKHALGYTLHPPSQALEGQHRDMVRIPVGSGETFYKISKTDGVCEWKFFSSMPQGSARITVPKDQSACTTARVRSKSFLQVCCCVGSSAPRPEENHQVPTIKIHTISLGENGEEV
Chain of rat Neonicotinoid receptor (NNR), Chrna7 (gene 25302) (Q05941 whole entry, looked up): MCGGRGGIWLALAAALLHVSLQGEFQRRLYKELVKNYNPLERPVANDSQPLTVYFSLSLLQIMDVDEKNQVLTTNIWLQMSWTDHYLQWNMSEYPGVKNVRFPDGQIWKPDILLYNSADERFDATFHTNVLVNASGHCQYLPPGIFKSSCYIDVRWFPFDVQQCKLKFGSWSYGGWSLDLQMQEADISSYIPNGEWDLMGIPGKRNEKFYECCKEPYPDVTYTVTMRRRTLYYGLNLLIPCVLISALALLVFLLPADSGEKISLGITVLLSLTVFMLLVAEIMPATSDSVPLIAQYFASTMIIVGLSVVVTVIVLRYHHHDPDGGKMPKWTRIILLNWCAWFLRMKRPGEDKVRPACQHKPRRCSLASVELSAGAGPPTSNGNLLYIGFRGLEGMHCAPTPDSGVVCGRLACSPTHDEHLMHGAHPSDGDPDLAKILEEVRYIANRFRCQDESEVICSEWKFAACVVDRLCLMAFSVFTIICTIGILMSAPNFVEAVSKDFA

CSc1nnc(C(C)(C)C)c(=O)n1N
outcome [1]: inactive

CNC(=O)ON=C(C)SC
AC50 [2]: 44.1 µM (active)

COc1cc(OC)nc(Sc2cccc(Cl)c2C(=O)O)n1
outcome [3]: inactive

CC1=NNC(=O)N(/N=C/c2cccnc2)C1
outcome [4]: inactive

S=C1NCCN1
outcome [5]: inactive
outcome [4]: inactive
outcome [1]: inactive

N#CSCSC#N
AC50 [6]: 9.77 µM (active)
outcome [7]: inactive
AC50 [8]: 2.01 µM (active)

CCOP(=S)(Oc1cnc(C(C)(C)C)nc1)OC(C)C (configuration not stated)
outcome [5]: inactive

C#CC(C)(C)NC(=O)c1cc(Cl)cc(Cl)c1
outcome [9]: inactive

CCc1cccc(C)c1N(C(=O)CCl)C(C)COC (configuration not stated)
AC50 [10]: 12.4 µM (active)

CSc1nc(NC(C)C)nc(NC(C)C)n1
outcome [11]: inactive

CC(=NC#N)N(C)Cc1ccc(Cl)nc1
AC50 [1]: 4.61 µM (active)
AC50 [12]: 8.03 µM (active)

CCC(=O)Nc1ccc(Cl)c(Cl)c1
AC50 [11]: 9.91 µM (active)
AC50 [3]: 34.6 µM (active)
outcome (Adra2b (gene 24174)): inactive

Nc1c(Cl)cc([N+](=O)[O-])cc1Cl
outcome [9]: inactive

CN(C)C(=O)Nc1cccc(C(F)(F)F)c1
outcome [13]: inactive

CC(C)[C@H](C(=O)O[C@H](C#N)c1cccc(Oc2ccccc2)c1)c1ccc(Cl)cc1
outcome [11]: inactive
outcome [5]: inactive

CCOP(=O)(OCC)Oc1cc(C)nc(C(C)C)n1
outcome [4]: inactive
outcome [2]: inactive
outcome [12]: inactive

CCOP(=O)(NC(C)C)Oc1ccc(SC)c(C)c1 (configuration not stated)
outcome [13]: inactive

CSC1=N[C@@](C)(c2ccccc2)C(=O)N1Nc1ccccc1
outcome [14]: inactive
outcome [2]: inactive

COP(=O)(NC(C)=O)SC (configuration not stated)
outcome [15]: inactive

CCCSP(=O)(OCC)SCCC
outcome [10]: inactive

COP(=O)(OC)OC(Br)C(Cl)(Cl)Br (configuration not stated)
AC50 [6]: 5.79 µM (active)

C[Si](Cn1cncn1)(c1ccc(F)cc1)c1ccc(F)cc1
AC50 [14]: 16.9 µM (active)
AC50 [16]: 19.1 µM (active)
AC50 (Adra2b (gene 24174)): 25 µM (active)
outcome [2]: inactive
outcome [13]: inactive
